One assay deals with RFX3. Nature of the assay: pooled miR-30 sensor sort-seq; sequence = guide strand. Conditions: shRNA.
In turn, TTGTTGTTCGGATTGCTCCATT returned a sensor-assay potency score (higher = more potent) of -0.745.
Same read-out and setting: for AATTTGACAACAGTCGACCTTC the value was 0.318; for TAAATCACCAAACTCGCCCATG, -0.686.
On the same count and under the same terms, under TTGGTATAGACAGTATCGCTTC stands -0.105; under TTGTTGTACTGGTACTTGCTGT, -0.28.
In the case of TTAAGTGTTGTAAAAATCCTTC, the sensor-assay potency score (higher = more potent) is -0.411.
On the same count and under the same terms, under TACACCAAGACTAACAATCAAC stands -1.04.
With TAAATTTTCAACTTAAGCCCAA, the sensor-assay potency score (higher = more potent) was determined as 0.019.
Consider TAGAATTTGACAACAGTCGACC, for which the sensor-assay potency score (higher = more potent) was -0.732.
With TTGAAGATTCACAACAACGTCC, the sensor-assay potency score (higher = more potent) was determined as 0.274.
In turn, TTGACAACAGTCGACCTTCAGG returned a sensor-assay potency score (higher = more potent) of -0.926.
Same read-out and setting: for TTCTAGTCTCTGAACCATGTTG the value was -0.714.

In the next assay the target is RGS13. The description is as above. Conditions: shRNA.
In turn, ATGATAGTCTCTCTTGTCGAAC had a sensor-assay potency score (higher = more potent) of -1.51.
Same read-out and setting: for TCTGACTTTAGAAATCTGGGGT the value was 0.865.
Regarding TTCCTGATGATAGTCTCTCTTG, the sensor-assay potency score (higher = more potent) is -0.749.
The same measure, in the same setting: under TTTTGGTACATTTCTGACTTTA stands -0.566.
Consider TAGTCTCTCTTGTCGAACTGTC, for which the sensor-assay potency score (higher = more potent) is -0.609.
Same read-out and setting: under TAGGTTTCACATGCCATCCAGA stands -0.935; under TAGAAATTCTGCTCCACCGTGA, 0.617.
TTAATTGAACTACATAGGCTTG showed a sensor-assay potency score (higher = more potent) of -0.858.
The sequence TTGAATATTCTCGTCACTGTGC displayed a sensor-assay potency score (higher = more potent) of 0.436.
Same read-out and setting: under ATAGTCTCTCTTGTCGAACTGT stands -0.257.
Still for that read-out and setting: for TTAATGAACATAATAGTAGGAA the value was 0.19; for TTAAATTTTCAAAAGACTGGGC, -0.0917.

The target in another assay is RGS6. The description is as above. Conditions: shRNA.
Sequence TTGGCTGAGTACATGCACCGGG showed a sensor-assay potency score (higher = more potent) of 0.473.
On the same count and under the same terms, for TTATTTTGCATTGTCCTCTTAC the value was -0.243; for TTTTCAAACAATGTCTGTCGAT, -0.396; for TCTGTCTTGTCTTTTTTCCGGT, 0.0231.
TTTCAAACAATGTCTGTCGATC displayed a sensor-assay potency score (higher = more potent) of -0.513.
For the sequence TCAAACGTCGACATTTTCGGAT, the sensor-assay potency score (higher = more potent) is -0.513.
On the same count and under the same terms, under TAATCTCAAGTGATAGTCGTGA stands 0.294.
The same measure, in the same setting: for TTCTGCTTCATAATCTGCCAGT the value was -0.422; for TAATCTGCCAGTTCCAGCCTTG, -0.407; for TAAACTTTCAGCCACTTTGGAC, -0.804.
Still for that read-out and setting: for TTGTCATCTTGCATCTTTGTAA the value was -0.676.
Turning to TTTGACACACACACACAGGGAA, the sensor-assay potency score (higher = more potent) came to 0.653.

The values are drawn from the OligoGym collection.
Note: reference of the scale not given here.
